# Assay outcomes deposited in PubChem BioAssay by National Center for Advancing Translational Sciences (NCATS).
# Hits are enriched below; roughly 0.83% of the tested compounds scored in any of these assays.
# Menin MLL FP FL – qHTS Assay for Inhibitors Targeting the Menin-MLL Interaction in MLL Related Leukemias: Competition With Fluorescein Labeled MLL-derived Peptide; Fluorescence polarization, fluorescein-MLL peptide displacement from menin; FP activity change, % at 61.4 µM; 290,000 tested, under 10 active; active = well fitted curve in the direction sought with a large enough effect in the polarisation, not every such curve was filed as active; inconclusive = small, poorly fitted or top-dose-only effect, or effect the other way, or a change in a side signal; inactive = no such curve, though single readings can be large or run the other way; the % refers to the polarisation; note: % of control where 0% means no effect
# CXXC DNA block – qHTS Fluorescence Polarization Assay for Inhibitors of MLL CXXC domain - DNA interaction; Histone-lysine N-methyltransferase 2A (Homo sapiens), Q03164; MLL-CXXC / FITC-HOXA9 DNA fluorescence polarization; Potency, µM (doses to about 115 µM), for the others: at the top dose activity change, negative = inhibition, most hits filed as inhibitors; 290,000 compounds, 0.037% hits; active = well fitted inhibition curve with a large enough effect in the polarisation, with a control signal flat, not every such curve was filed as active; inconclusive = small, poorly fitted or top-dose-only effect, or effect the other way, or a change in a side signal; inactive = no such curve, though single readings can be large or run the other way; the % refers to the polarisation; note: potency is the fitted concentration of half-maximal effect
#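 Steps: dispense CXXC domain solution (7 uM) → pin compounds or unlabeled HOX-A9 DNA control → 5 min ambient → add FLSN-HOX-A9 solution (50 nM) → spin → 30 min ambient → fluorescence polarization. Tris pH 7.5/NaCl/DTT/BSA buffer.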
# Six1-Eya2 inh – qHTS Assay for Inhibitors of the Six1/Eya2 Interaction | activity change, % (concentration not given with the values) | AlphaScreen GST-Six1/His-Eya2 binding, biochemical; hits give low values | Homeobox protein SIX1 (Homo sapiens) + Protein phosphatase EYA2 (Homo sapiens), … | 360,000 compounds, 0.56% hits; note: % is set by controls: 0 for no effect and ±100 for the full control effect
#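 Six1/Eya2 binding was read as AlphaScreen signal after compounds were pinned into GST-Six1 plus His-tagged Eya2 (5X stock 250/500 nM) in pH 8.0 Tris/NaCl/TCEP buffer, beads added, then incubated 1 h, 37 C, dark.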
# CtBP-E1A blk – qHTS Assay for Inhibitors of the CtBP/E1A Interaction. CtBP / adenovirus E1A interaction (AlphaScreen). AlphaScreen GST-E1A/His-CtBP binding, 1536-well; hits give low values. activity change, % (no concentration beside the values). 340,000 compounds, 0.49% hits. AID 651724, 2012; note: % is set by controls: 0 for no effect and ±100 for the full control effect
#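 Protein mix (5X: 125 nM each GST-E1A, His-CtBP) was incubated with pinned compound 2 h at 37 deg C in dark, in 50 mM Tris pH 8.0 buffer with 300 mM NaCl. Glutathione donor and nickel acceptor beads followed; AlphaScreen signal read after 1 h.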
# GLS inh – qHTS for Inhibitors of Glutaminase (GLS); Glutaminase kidney isoform, mitochondrial (Homo sapiens), O94925; GLS enzymatic activity, qHTS titration; Potency, µM (titrated, usually from 45.5 µM), for the others: at the highest dose activity change, negative = inhibition, hits mostly inhibitors; 410,000 compounds, 0.21% hits; active = well fitted inhibition curve with a large enough effect; inconclusive = small, poorly fitted or top-dose-only effect, or another doubt; inactive = no such curve, though single readings can be large or run the other way; note: potency is the fitted concentration of half-maximal effect; % is set by controls: 0 for no effect and ±100 for the full control effect
# Target sequence (O94925 whole entry, looked up, canonical isoform): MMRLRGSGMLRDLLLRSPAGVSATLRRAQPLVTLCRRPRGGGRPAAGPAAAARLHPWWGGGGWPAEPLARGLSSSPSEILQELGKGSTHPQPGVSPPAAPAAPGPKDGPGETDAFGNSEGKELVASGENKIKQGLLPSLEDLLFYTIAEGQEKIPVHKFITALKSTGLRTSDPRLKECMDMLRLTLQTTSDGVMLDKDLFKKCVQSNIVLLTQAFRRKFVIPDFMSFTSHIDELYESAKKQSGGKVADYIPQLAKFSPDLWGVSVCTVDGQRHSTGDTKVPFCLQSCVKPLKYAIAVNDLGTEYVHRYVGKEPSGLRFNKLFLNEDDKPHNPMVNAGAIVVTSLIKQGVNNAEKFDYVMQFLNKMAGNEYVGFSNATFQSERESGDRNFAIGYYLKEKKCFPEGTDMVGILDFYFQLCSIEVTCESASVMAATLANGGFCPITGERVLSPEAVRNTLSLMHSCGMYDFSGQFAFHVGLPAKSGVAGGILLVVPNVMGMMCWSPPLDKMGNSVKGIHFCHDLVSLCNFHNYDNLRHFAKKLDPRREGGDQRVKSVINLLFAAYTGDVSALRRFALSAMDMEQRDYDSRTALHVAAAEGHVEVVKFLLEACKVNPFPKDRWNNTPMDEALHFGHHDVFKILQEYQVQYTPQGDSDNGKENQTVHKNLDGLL
#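 Two-point fluorescence kinetic (t0, 30 min RT) for hKGA; glutamate detected via glutamate oxidase–HRP–Amplex Red. Substrate: 1 mM L-glutamine solution; buffer 45 mM KH2PO4, pH 8.2.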
# Menin MLL FP TR – qHTS Assay for Inhibitors Targeting the Menin-MLL Interaction in MLL Related Leukemias: Competition With Texas Red Labeled MLL-derived Mutant Peptide | O00255 | Menin + Texas Red MLL mutant peptide, fluorescence polarization | Potency, µM (series often up to 61.6 µM), for the others: at the highest dose FP activity change, negative = inhibition, most hits filed as inhibitors | 270,000 compounds, 0.23% hits; active = well fitted inhibition curve with a large enough effect in the polarisation, with a control signal flat, not every such curve was filed as active; inconclusive = small, poorly fitted or top-dose-only effect, or effect the other way, or a change in a side signal; inactive = no such curve, though single readings can be large or run the other way; the % refers to the polarisation; note: potency is the fitted concentration of half-maximal effect; % of control where 0% means no effect
# * marks the source's active call; other numbers are inactive results; ? = inconclusive; . = no result shown; [ ] = dose if it differs, or a comment. Cut-off read from the data, not from the text of the source, unless noted: active = activity change below about -65%; inconclusive = mostly about -30% to -63%; inactive = weaker than that.
SMILES,Menin MLL FP FL,CXXC DNA block,Six1-Eya2 inh,CtBP-E1A blk,GLS inh,Menin MLL FP TR
O=C(N/N=C/c1ccc(O)cc1O)c1ccncc1,?,-8%,-93*,-91*,13µM*,?
O=C(Nc1cccc(F)c1)C1CCN(S(=O)(=O)c2ccc3[nH]c4c(c3c2)CCCCC4)CC1,.,.,.,.,-1%,.
C/C(=N/Nc1ccc(C(=O)O)cc1)c1ccc2c(c1)Nc1ccccc1S2,.,.,-9,-5,12%,.
O=C1/C(=C/c2cccs2)SC(=S)N1NS(=O)(=O)c1ccccc1,-2,-18%,-1,0,17%,.
O=C(NN1CCCC1)NS(=O)(=O)c1ccc(Cl)cc1,.,.,.,.,5%,.
COC(=O)c1ccc(OC(=O)c2cccs2)cc1,3,221%,-68*,4,-6%,1%
Cc1ccc(/C=C/C2=CC3(C)CC2(C)C(c2ccc(C)cc2)CC3=O)cc1 (centres undefined),-2[11.7 µM],.,.,.,.,10µM*
CCn1c(=O)c2sccc2n2c(CCC(=O)NCc3ccc(Cl)cc3)nnc12,.,.,.,.,-3%,.
CN1/C(=C\C(=S)NC(=O)c2cccc(Br)c2)C(C)(C)c2ccccc21,?,3%,-73*,-70*,14%,3%
COC(=O)N/N=C/C1=C[N+](=O)c2ccccc2[N+]1=O,-5,4%,.,.,2%,-30%
O=C(Oc1cccc2cccnc12)c1ccc(Br)o1,4,0%,-23,-8,2%,-5%
COc1cc(N=C2C(=O)N3CCCc4cccc2c43)cc(OC)c1,6,5%,6,-76*,17%,-3%
COc1ccc(C)cc1NC(=O)CSc1ccc(-c2ccccn2)nn1,.,4%,-83*,-85*,-6%,.
Cc1nnc(NC(=O)c2ccc(F)c(S(=O)(=O)N3CCOCC3)c2)s1,.,.,2,3,1%,.
O=C(CCCN1C(=O)/C(=C\c2cccs2)SC1=S)NNC(=O)c1ccncc1,-3,6%,1,-26,1%,20%
CO/N=C(/C(=O)N[C@@H]1C(=O)N2C(C(=O)O)=C(CSc3cnns3)CS[C@H]12)c1csc(N)n1,2,-14%,.,.,32µM*,15%
Cc1cc(C(=O)N/N=C\c2cc(C(C)(C)C)ccc2O)n[nH]1,.,14%,?,-68*,7%,.
C(=C\c1ccccn1)/c1ccccn1,-20,9%,-11,0,0%,13µM*
CCC(=O)N1CCc2cc(Br)cc(S(=O)(=O)N3CCCC(C(=O)N(C)c4ccc(Br)cc4)C3)c21 (centres undefined),.,.,.,.,8%,.
CCOC(=O)c1c(NC(=O)CSc2cn(CCNC(=O)c3ccccc3F)c3ccccc23)sc2c1CCC2,.,.,.,.,13%,.
Cc1cccc(NC(=O)CSc2cccc3cccnc23)c1C,-9,-1%,?,-79*,-6%,5%
CCOC(=O)Cc1csc(N/N=C\c2cccc(Br)c2)n1,4,-1%,5,-2,20µM*,?
CCCCCOc1ccc(NC(=O)CSc2cccc3cccnc23)cc1,2,10%,-92*,-95*,0%,4%
CCCc1nc2ccccc2n1CC(O)COc1ccc(C(=O)OC)cc1 (centres undefined),.,.,.,.,5%,.
O=C(CCN1CCN(c2ccccc2)CC1)N/N=C/c1ccccc1O,-2,0%,-70*,7,1%,8%
SMILES,Menin MLL FP FL,CXXC DNA block,Six1-Eya2 inh,CtBP-E1A blk,GLS inh,Menin MLL FP TR
OC1(c2ccc(Cl)c(C(F)(F)F)c2)CCN(CCCC(c2ccc(F)cc2)c2ccc(F)cc2)CC1,2,.,.,.,-9%,18%
COc1cccc(CNC(=O)CCc2c(C)c3cc4c(C)c(C)oc4cc3oc2=O)c1,.,.,.,.,-9%,.
Oc1ccccc1/C=N/NC(=S)NC1CC2C=CC1C2 (centres undefined),0,37%,-82*,-86*,0%,.
COc1cccc(CNC(=O)CSC2=Nc3ccccc3C3=NC(C)C(=O)N23)c1OC (centres undefined),.,.,.,.,2%,.
CN1CCc2c(sc(N)c2C(=O)O)C1,-22,1%,-3,.,0%,-8%
NC(Cc1ccc(Cl)cc1)c1csc(Nc2ccc(C(=O)NCCCO)cn2)n1 (centres undefined),.,.,?,?,12%,.
CC(=O)OCC(=O)[C@@]1(O)CCC2C3CCC4=CC(=O)CC[C@]4(C)C3=CC[C@@]21C (some centres undefined),.,.,.,.,1%,.
Oc1ccc2ccccc2c1-c1sc(Nc2ccccc2)n[n+]1-c1ccc(F)cc1,?,?,-21,-17,5%,16µM*
O=C(N/N=C/c1cc(Cl)cc(Cl)c1O)c1ccncc1,?,?,-92*,.,22%,.
COc1ccc(N2C(=O)CC(N(CCc3ccccc3)C(=O)c3ccccc3)C2=O)cc1 (centres undefined),-5,13%,1,-70*,2%,.
Cc1cc(C)c2cc3c(N)c(C(=O)Nc4c(C)[nH]c(=O)[nH]c4=O)sc3nc2c1,7,?,-71*,-14,?,7%
CCN(CC)c1ccc(/C=N/N2CCN(Cc3ccccc3Cl)CC2)cc1,2,0%,-74*,-27,-11%,-11%
O=C(N/N=C/c1ccccn1)c1ccc(Cl)cc1,-4,-19%,?,?,2%,-4%
Cc1ccc2c(c1)-c1c(ssc1=S)C(C)(C)N2C(=O)CSc1nncn1C,-1,13%,?,?,14%,-6%
CC(C)C[C@@H](CC(=O)N[C@@H](CCC(=O)O)CC(=O)O)NC(=O)[C@@H]1CNCC[C@H]1NC(=O)C[C@H](CCCN)NC(=O)C[C@H](Cc1c[nH]c2ccccc12)NC(=O)[C@@H]1CCCC[C@H]1N,1,.,.,.,.,-11%
O=C(O)COc1ccccc1/C=N/NC(=O)c1cc(-c2ccc(Cl)cc2)nc2ccccc12,-1,-25%,-80*,-81*,22%,.
Clc1ccc(Cn2ccc3ccccc32)cn1,-1,?,8,0,22%,26%
COc1cc(/C=N/NC(=O)NC23CC4CC(CC(C4)C2)C3)ccc1O,0,?,1,6,7.9µM*,8%
O=C(Nc1ccccc1O)c1cc(S(=O)(=O)N2CCOCC2)c(Cl)cc1Cl,5,-12%,-21,?,23%,2%
